Data: PubChem BioAssay (EPA / NIEHS)
Calls of active or inactive are those of the source. The calls were made as follows: active = hit-call score of the fitted dose curve at least 0.9, where 1 is the maximum; inactive = score below 0.9.

The compounds below were run on Apoptosis regulator Bcl-2 (Homo sapiens) (UniProt P10415) (assay: LTEA_HepaRG_BCL2: Life Technologies and Expression Analysis (LTEA) Assay for Bcl-2 gene using HepaRG (AID 2283475;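 also: BCL2 transcript by TaqMan qRT-PCR normalised to ACTB GAPDH and POLR2A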)). Settings: mRNA level, 48 h; actives raise or lower the signal.
Apoptosis regulator Bcl-2 (Homo sapiens), sequence (P10415 whole entry, looked up): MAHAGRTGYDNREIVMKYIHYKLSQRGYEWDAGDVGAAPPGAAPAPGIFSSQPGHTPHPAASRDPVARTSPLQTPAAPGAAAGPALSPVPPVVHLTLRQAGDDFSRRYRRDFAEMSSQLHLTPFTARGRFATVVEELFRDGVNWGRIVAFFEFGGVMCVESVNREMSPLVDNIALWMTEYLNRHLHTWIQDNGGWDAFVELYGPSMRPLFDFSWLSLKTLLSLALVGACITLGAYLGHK
Protocol: LTEA_HepaRG is a cell based, multiplexed-readout assay that uses HepaRG, a human liver cell line, with measurements taken at 48 hours after chemical dosing on a 96-well plate.LTEA_HepaRG_BCL2 is one of 102 assay component(s) measured in the LTEA HepaRG cell culture assay. It is a marker of Cell proliferation, survival, death.Data from the assay component LTEA_HepaRG_BCL2 was analyzed into 1 endpoint. This assay endpoint, LTEA_HepaRG_BCL2, was analyzed with bidirectional fitting relative to DMSO as the negative control and baseline of activity. Using a type of inducible reporter, measures of mRNA induction for gain or loss-of-signal activity can be used to understand regulation of transcription factor activity. To generalize the intended target to other relatable targets, this assay endpoint is annotated to the cell cycle intended target family, where the subfamily is Cell proliferation, survival, death.
A total of 1060 chemcials from the ToxCast library were tested in eight-point concentration-response experiments. Cell culture and cytotoxicity assays were conducted at Thermo Fisher Scientific's Custom Services facility (Madison, WI). A single lot of human HepaRG cells (Thermo Fisher Scientific, Frederick, MD) was used for the cell culture experiments. 96-well format collagen type I coated plates of human HepaRG cells were prepared using established methods. Briefly, cryopreserved HepaRG cells were thawed, plated at a density of approximately 100,000 cells/well in HepaRG Thaw, Plate, and General Purpose media (HPRG770, Thermo Fisher Scientific), and incubated for 48 hours. 0.5% DMSO was selected as vehicle control to balance the requisite need of DMSO in HepaRG cultures to maintain differentiation (for example, baseline metabolism, proportions of hepatocytes vs. cholangiocytes), while enabling further hepatic receptor pathway activation (for example, PXR and CAR) in response to chemical exposure. 48 hours after plating, the culture medium was replaced with HepaRG Serum-Free Incudtion Media. Cells were exposed to each test chemical in duplicate and maintained in CO2 incubators for another 48 hours. Chemical plates were thawed to room temperature and 200x concentrations of treatment groups were prepared. 8-point conentration-reponse curves were made with the highest exposure at 100 uM, followed by half-log dilutions, all in 0.5% DMSO. Each test plate contained variouse controls, induction positive controls (1mM phenobarbital), cytotoxicity positive controls ([…] aflatoxin B1), vehicle controls (0.5% DMSO), and total lysis controls (0.5% DMSO). Cell morphology images were taken using an Essen IncuCyte FLR automated microscope, with six 96-well plates imaged in about 24 minutes. Images were captured and exported and JPEG files. Spent culture media was transfered to black-well plates for the LDH assay, and remaining media was sorted at -80 C for later use. Cells were treated with RLT buffer and frozen until shipped for gene expression analysis. Total RNA was isolated from the cell suspension in 75 uL of Buffer RLT (Qiagen, Germantown, MD 20874) by Quintiles/Expression Analysis (Durham, NC) using a custom isolation procedure. Total RNA from each plate well was transferred to a preamplification plate. Fluidigm's 96.96 Dynamic ArrayTM (Fluidigm, Amsterdam, the Netherlands) technology was used for gene expression analyses by quantitative reverse transcription polymerase chain reaction (qRT-PCR, performed by Quintiles/Expression Analysis, Durham, NC)89. Standard TaqManTM Assays (Applied Biosystems/ThermoFisher Scientific, Foster City, CA) were used to assess the expression of 93 genes selected based on their selectivity and sensitivity to important hepatic receptors known to be modulated by environmental chemicals; importance in human hepatocyte functionality; and hepatotoxicity. […]
In the case of CC(C)c1cccc(C(C)C)c1, the outcome is reported as “inactive”.
O=C1NC(=O)C(c2ccccc2)(c2ccccc2)N1 was tested, and the outcome was “inactive”.
In the case of CC1(C)C(=O)NC(=O)N1CO, the outcome is reported as “inactive”.
For Oc1ccc(O)cc1, the outcome was “inactive”.
With O=C(O)c1[nH]n(-c2ccc(S(=O)(=O)O)cc2)c(=O)c1N=Nc1ccc(S(=O)(=O)O)cc1 the outcome was “inactive”.
O=NO was tested, and the outcome was “inactive”.
In the case of Cc1ccc(-c2cc(C(F)(F)F)nn2-c2ccc(S(N)(=O)=O)cc2)cc1, the outcome is reported as “inactive”.
O=C1OC(c2ccc(O)cc2)(c2ccc(O)cc2)c2ccccc21 was tested, and the AC50 was 50 µM (active).
With CCCCC(CC)COC(=O)CCCCCCCC(=O)OCC(CC)CCCC (stereo not given) the outcome was “inactive”.
With CC(=O)CC(c1ccccc1)c1c(O)c2ccccc2oc1=O (stereo not given) the outcome was “inactive”.
For NC1CCCCC1, the outcome was “inactive”.
With CC(=O)OCC(COC(C)=O)OC(C)=O the outcome was “inactive”.
CC(COCC(C)OC(=O)c1ccccc1)OC(=O)c1ccccc1 (stereo not given) was tested, and the outcome was “inactive”.
CCCCCCCCCCCCCCCCO was tested, and the outcome was “inactive”.
COC(=O)CCCC(=O)OC was tested, and the outcome was “inactive”.
With NC=O the outcome was “inactive”.
CN(C)CCCN1c2ccccc2Sc2ccc(Cl)cc21 was tested, and the outcome was “inactive”.
CCCC(=O)O was tested, and the outcome was “inactive”.
For CCCCCCCCCC[N+](C)(C)[O-], the outcome was “inactive”.
For CC(C)(O)c1ccc(CNC(=O)c2cccnc2Oc2ccc(F)cc2)cc1, the outcome was “inactive”.
With CC(C)OC(=O)C(C)(C)Oc1ccc(C(=O)c2ccc(Cl)cc2)cc1 the outcome was “inactive”.
O=C1O[C@H]([C@H](O)CO)C(O)=C1O was tested, and the outcome was “inactive”.
In the case of N[C@@H](Cc1c[nH]c2ccccc12)C(=O)O, the outcome is reported as “inactive”.
In the case of COc1ccc(C(=O)Nc2nc3ccccc3c(NCc3ccccc3)c2C#N)cc1, the outcome is reported as “inactive”.
CCCCCCC(C=O)=Cc1ccccc1 was tested, and the outcome was “inactive”.
For COC(=O)[C@H]1[C@H]2C[C@@H]3c4[nH]c5cc(OC)ccc5c4CCN3C[C@H]2C[C@@H](OC(=O)c2cc(OC)c(OC)c(OC)c2)[C@@H]1OC, the AC50 was 42.2 µM (active).
With CCCCCCC(CCCCCCCCCCC(=O)OCC(COC(C)=O)OC(C)=O)OC(C)=O (stereo not given) the outcome was “inactive”.
For CCCC[C@H]1CN(CC2CCOCC2)C(=O)OC12CCN(C1(C)CCN(C(=O)c3c(C)ncnc3C)CC1)CC2, the outcome was “inactive”.
In the case of CC(C)(C)c1ccccc1, the outcome is reported as “inactive”.
With CCCCC(CC)CO (stereo not given) the outcome was “inactive”.
In the case of Cc1cc(SC2=C(O)C[C@@](CCc3ccc(N)cc3)(C(C)C)OC2=O)c(C(C)(C)C)cc1CO, the outcome is reported as “inactive”.
With CS(=O)(=O)c1ccc([C@@H](C[C@H]2CCC(=O)C2)C(=O)Nc2cnccn2)cc1Cl the AC50 was 16.1 µM (active).
In the case of c1ccc2occc2c1, the outcome is reported as “inactive”.
In the case of CCOCCOCCO, the outcome is reported as “inactive”.
In the case of O=C(Oc1ccccc1)c1cccc(C(=O)Oc2ccccc2)c1, the outcome is reported as “inactive”.
For C#CC(O)C(CC)CCCC (stereo not given), the outcome was “inactive”.
OCC(O)CO was tested, and the outcome was “inactive”.
For C=CCCCCCCCCCCCC, the outcome was “inactive”.
In the case of O=C(O)c1cccnc1, the outcome is reported as “inactive”.
With CCC(C)N(C)C(=O)c1cc2ccccc2c(-c2ccccc2Cl)n1 (stereo not given) the outcome was “inactive”.
